# Sampled rows, rich in hits. Any-hit rate of the full collection: about 5.4%.
# GAA850 FXN act = FXN promoter activators, primary screen, cell-based, luciferase luminescence, HEK293 lucGAA850; HEK293 lucGAA850 FXN promoter luciferase reporter, 24 h; percent of 10 µM SAHA response; activation, % at 6 µM; 360,000 compounds, 0.56% hits; AID 540364, 2011;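 active means activation above the average of all compounds screened plus 3 SD, cutoff fixed separately per campaign, cut at about 7.5% in these data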;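 further: 0% = DMSO wells and 100% = 10 µM SAHA wells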
# HSF1 activator = HSF-1 activators, primary screen, NIH3T3-HGL cells, MG132 stress, luminescence, single point. NIH3T3-HGL HSF-1 luciferase reporter, 8 h; 100% = twice DMSO control signal. activation, % at 9 µM. 300,000 compounds, 1.7% hits;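 active means mean replicate activation of at least 50% with a set share of replicates each reaching 50%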;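 further: 0% = median of the neutral control wells and 100% = twice that signal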
# AHR act = AHR activators, primary screen, cell-based, luminescence, luciferase reporter, human; activation, % at 5 µM; Aryl hydrocarbon receptor (Homo sapiens), P35869; AHR-responsive luciferase reporter cells; 320,000 compounds, 2.5% hits; AID 2796, 2010; in the data active means activation above about 47%;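 further: 0% = vehicle wells and 100% = reference agonist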
# Target sequence (P35869 whole entry, looked up): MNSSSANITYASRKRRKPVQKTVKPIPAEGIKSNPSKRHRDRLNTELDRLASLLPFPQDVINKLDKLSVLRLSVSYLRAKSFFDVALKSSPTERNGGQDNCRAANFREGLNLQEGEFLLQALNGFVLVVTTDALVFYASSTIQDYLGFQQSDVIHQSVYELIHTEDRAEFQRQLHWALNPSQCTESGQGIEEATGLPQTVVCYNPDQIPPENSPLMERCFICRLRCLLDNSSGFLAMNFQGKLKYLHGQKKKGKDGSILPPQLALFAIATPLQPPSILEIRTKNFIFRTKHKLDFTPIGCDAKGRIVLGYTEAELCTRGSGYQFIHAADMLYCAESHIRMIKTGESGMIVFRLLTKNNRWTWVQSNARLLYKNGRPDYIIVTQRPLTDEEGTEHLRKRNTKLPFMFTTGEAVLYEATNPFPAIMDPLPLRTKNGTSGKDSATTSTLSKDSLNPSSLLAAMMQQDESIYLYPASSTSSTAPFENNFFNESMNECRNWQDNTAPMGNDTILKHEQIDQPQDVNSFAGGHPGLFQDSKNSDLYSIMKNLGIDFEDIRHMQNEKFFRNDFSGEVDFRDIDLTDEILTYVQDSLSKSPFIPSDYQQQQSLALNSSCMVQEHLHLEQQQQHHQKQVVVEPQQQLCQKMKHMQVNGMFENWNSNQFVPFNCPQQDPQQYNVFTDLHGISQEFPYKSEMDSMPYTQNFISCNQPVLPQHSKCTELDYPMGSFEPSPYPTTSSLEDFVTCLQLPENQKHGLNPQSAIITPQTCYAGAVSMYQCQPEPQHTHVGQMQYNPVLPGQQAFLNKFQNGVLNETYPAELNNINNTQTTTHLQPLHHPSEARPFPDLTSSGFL
# DAX1 inh = DAX1 (NR0B1) inhibitors, primary screen, cell-based, HEK293, Gal4-DAX1, luciferase luminescence; Nuclear receptor subfamily 0 group B member 1 (Homo sapiens), P51843; HEK293 Gal4-DAX1 luciferase reporter; inhibition, % at 6.75 µM; 340,000 compounds, 0.99% hits; AID 504766, 2011;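 active means inhibition above the mean over all tested compounds plus 3 SD, cut at about 4.2% in these data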;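 further: 0% = DAX1-transfected cells with DMSO and 100% = empty-vector control cells with DMSO; inhibition shows as a rise in luminescence from relieved DAX1 repression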
# HSF1 inh = HSF1 inhibitors in luciferase reporter cells, primary screen, cell-based, NIH3T3, luminescence | 300,000 compounds, 0.77% hits | NIH3T3-HGL HSE-luciferase, MG132-induced, luminescence 8 h; stronger effect = lower value | activity change, negative = inhibition, % at 7.5 µM (by protocol) | AID 2098, 2009;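 active means more than half of replicate wells show activity change below -50%, luminescence cut by over half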;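 further: luciferase reports HSF-1 transcriptional activity via heat shock element; 0% = median of DMSO wells and -100% = zero luminescence signal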
# Starred values were filed as active, the others as inactive; ? = inconclusive; · = no result given.
SMILES,GAA850 FXN act,HSF1 activator,AHR act,DAX1 inh,HSF1 inh
CCOc1cc(Cl)c(S(=O)(=O)NCCCn2ccnc2)cc1Cl,0,-15,2,-3,-12
NC(=O)c1cc(Cl)ccc1OCC(=O)Nc1ccc2c(c1)OCO2,5,·,51*,1,·
CCCCCOc1ccc(CSC(=N)N)cc1[N+](=O)[O-],3,-2,1,0,-1
Fc1ccc(-c2nn3c(C4COc5ccccc5O4)nnc3s2)cc1 (centres undefined),3,7,8,-2,4
COc1ccc(NS(=O)(=O)c2ccc3c(c2)NC(=O)CC(=O)N3)cc1OC,0,21,-2,0,-6
O=C(Nc1ccccc1)c1cccc2c(Br)cccc12,1,-2,57*,-1,-10
O=C(/C=C/Nc1ccc(S(=O)(=O)Nc2ncccn2)cc1)c1cccs1,1,·,8,5.7*,·
CCOC(=O)c1[nH]c2ccccc2c1NC(=O)CC(C)C,0,4,18,0,3
COc1ccc(S(=O)(=O)Cc2ccc(C(=O)NC3CC3)o2)cc1,1,26,0,13*,5
Cc1ccc(S(=O)(=O)NC[C@H]2O[C@@H](n3ccc(N)nc3=O)[C@H](O)[C@@H]2O)s1,1,·,·,2,·
CCCCOc1ccccc1NC(=O)CC1Nc2ccccc2NC1=O (centres undefined),0,26,28,0,14
C[N+]1(C)CC2=Cc3ccccc3CC2C1 (centres undefined),0,16,1,4.8*,-2
Cc1ccc(OCC(=O)NCCCNC(=O)c2ccc(C)nc2)cc1,-1,3,-3,-1,-1
COc1cccc(/C=N/Nc2ccc([N+](=O)[O-])cn2)c1O,-5,96*,-1,-4,63
COc1cccc2c(=O)c3c([nH]c12)OC(C)(C)C3,0,-1,0,1,3
CCCCCCN(C(=O)CCl)c1ccccc1,-6,-71,0,0,-68*
O=C1C(=C2SCCCS2)CC/C1=C\c1ccc(F)cc1,-9,-78,-3,-1,-75*
Cc1noc(C)c1-c1ccc(C(=O)NCCc2ccccc2)c2occc12,3,·,·,·,·
O=C(Nc1cccc(OC(F)(F)F)c1)C1Cc2c(-c3ccccc3Oc3ccccc3)ccnc2O1 (centres undefined),3,·,·,·,·
CCn1cnc2cc(NCc3cccc(OC)c3O)ccc21,2,36,13,0,18
c1cncc(CSc2ccc(-c3ccc4c(c3)OCO4)nn2)c1,3,?,95*,0,30
CC(=O)NCc1ccc(C(=O)CSc2nnc(C3CC3)n2C2CC2)cc1,0,·,6,0,·
CCN(CC)c1nc2c3c(nc4c(c3c1C#N)CC(=O)N4c1ccc(Cl)cc1)NC(C)=N2,-4,8,7,-1,-3
Cc1ccc([C@@H]2[C@@H]3C(=O)N(C)C(=O)[C@@H]3[C@@H]3C(=O)Nc4ccccc4C(=O)N23)cc1,0,-9,9,1,-2
COc1ccc(Cn2c(C3CC3)nc3ccc(NC(C)=O)cc3c2=O)cc1,5,51*,26,2,29
SMILES,GAA850 FXN act,HSF1 activator,AHR act,DAX1 inh,HSF1 inh
COc1cc(CNc2ccc3[nH]c(=O)[nH]c3c2)ccc1OCc1cccc(C)c1,6,26,5,-2,12
COc1cc(NC(=O)c2nnn(Cc3ccc(SC)cc3)c2N)cc(OC)c1,0,26,16,4.2*,11
CCOc1ccc(C(=O)NCCC(=O)N2CCC3(CC2)NCCc2[nH]cnc23)cc1OCC,-1,-2,-1,0,6
COc1ccc(N(CC(=O)N/N=C/c2cccs2)S(=O)(=O)c2ccccc2)cc1,1,16,64*,4,-5
Cc1ccc(/C(O)=C2\C(=O)C(=O)N(CCN(C)C)C2c2ccccc2F)cc1 (centres undefined),1,-1,0,4.6*,3
Cc1ccc(NC(=O)c2ccc(Cl)cc2Cl)cc1O,1,7,20,7.7*,6
